The campaign covered roughly 420,000 compounds. About 64,000 (15%) were called active. Roughly 27% stayed inconclusive and do not appear here. No cut-off for these calls is given here. Many of the other results were omitted from the sample, so actives are more common in it than they were.
target: Tyrosyl-DNA phosphodiesterase 1 (Homo sapiens) (UniProt Q9NUW8); test: qHTS for Inhibitors of human tyrosyl-DNA phosphodiesterase 1 (TDP1): qHTS in cells in absence of CPT.; assay type: functional
Sequence (Q9NUW8 whole entry): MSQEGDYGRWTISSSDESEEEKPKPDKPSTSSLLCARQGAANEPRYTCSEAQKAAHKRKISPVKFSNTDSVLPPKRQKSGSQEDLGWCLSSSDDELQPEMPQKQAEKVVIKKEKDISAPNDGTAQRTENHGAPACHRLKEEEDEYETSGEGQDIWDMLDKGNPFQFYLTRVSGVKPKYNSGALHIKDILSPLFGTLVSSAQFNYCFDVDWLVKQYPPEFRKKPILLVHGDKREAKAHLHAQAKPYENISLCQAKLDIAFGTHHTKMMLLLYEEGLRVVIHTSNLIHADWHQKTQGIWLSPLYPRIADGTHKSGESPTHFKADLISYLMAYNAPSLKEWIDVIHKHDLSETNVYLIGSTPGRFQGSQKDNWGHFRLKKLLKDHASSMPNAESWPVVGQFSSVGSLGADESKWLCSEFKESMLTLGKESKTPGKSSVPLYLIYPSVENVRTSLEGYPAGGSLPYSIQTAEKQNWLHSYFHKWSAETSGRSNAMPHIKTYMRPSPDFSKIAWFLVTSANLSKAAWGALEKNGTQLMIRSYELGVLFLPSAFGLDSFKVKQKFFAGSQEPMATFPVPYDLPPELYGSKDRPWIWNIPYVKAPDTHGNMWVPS

Potency, active:
CC(C)C(C)c1cccc2c1NC=S2C(C)C(C)C (stereo not drawn) 5.62 µM
ICCCCN1C=S(CI)c2ccccc21 (stereo not drawn) 8.91 µM
O=C(/C=C/c1ccc(Cl)cc1)c1cccs1 7.5 µM
Cc1cccc2c1N(CCCCI)C=S2C (stereo not drawn) 3.98 µM
COc1ccccc1/C=C/C(=O)c1cccs1 5.96 µM
CN(C)c1ccc(/C=C/c2cccc3c2N(CCCCI)C=S3/C=C/c2ccc(N(C)C)cc2)cc1 (stereo not drawn) 15.8 µM
CCOc1ccc(N2C(=O)c3ccccc3N/C2=C\N2CCN(C(=O)c3ccco3)CC2)cc1 10 µM
COc1ccc(OC)c(/C=C/c2cccc3c2N(CCCCI)C=S3/C=C/c2cc(OC)ccc2OC)c1 (stereo not drawn) 7.08 µM

From ChEMBL document CHEMBL1201862, “PubChem BioAssay data set” (2004)
